From PubChem BioAssay
Only a selection was taken, and hits are over-represented in it overall.
Pf apPOL block = Pf-apPOL inhibitors, biochemical, fluorescence. Plasmodium falciparum apicoplast DNA polymerase (apPOL). Recombinant Pf-apPOL, molecular beacon fluorescence, 1.5 h. inhibition, % at 10 µM. hit rate 0.25% among 210,000. AID 1794808, 2022
mHTT CaM bind = mutant huntingtin-calmodulin interaction inhibitors – biochemical, AlphaScreen, primary screen | inhibition, % at 15 µM | AID 1671202, 2021 | P42858 | hit rate 3.6% among 190,000 | AlphaScreen His-mHTT/GST-CaM binding, luminescence;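 note: 0% = both proteins with DMSO and 100% = one protein alone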
Numbers without * were called inactive; . = not tested or not shown; ! = not confirmed by another sample. Cut-off read from the data, not from the text of the source: active = inhibition above about 50%; inactive = the rest.

SMILES | Pf apPOL block | mHTT CaM bind
COc1ccccc1CC(=O)N1CC2CC(NS(C)(=O)=O)C1C2 (centres undefined) | -3.0 | -1.5
Cc1ccc(-n2c(=O)n(CC(=O)NC3CCCC3)c3cccnc32)cc1 | 1.7 | 2.7
Cc1cc2c(N3CCCC(C(=O)N4CCN(c5ccccc5)CC4)C3)nccc2s1 (centres undefined) | -0.4 | 99.8*
O=C(O)C1CC(=O)N(Cc2ccc(Cl)cc2)C(=Nc2ccc(Cl)cc2)S1 (centres undefined) | -13.1 | 27.0
O=C(c1nccc2ccccc12)N1CCC2(CC1)NC(=O)N(Cc1cccc(Cl)c1)C2=O | -7.9 | 24.1
COc1ccc(C2=NN3C(C2)c2cc(OC)ccc2OC3c2cc(OC)c(OC)c(OC)c2)cc1 (centres undefined) | -15.5 | 59.0*
Cc1cc(C)c(NC(=O)c2cccs2)c(Cl)c1 | 0.4 | -7.2
CCCCCCCCCCSc1nc2c(c(=O)[nH]c(=O)n2C)n1CCCC | . | -6.2
COc1cccc(CCNC2CC(=O)N(c3ccc(NC(C)=O)cc3)C2=O)c1 (centres undefined) | -5.8 | 4.4
COc1c(Sc2ccc([N+](=O)[O-])cc2)c(C)nn1-c1ccccc1 | -4.7 | 13.0
COc1ccc(NS(=O)(=O)c2ccc(NS(=O)(=O)c3ccc(OC)cc3)cc2)cc1 | -5.8 | 3.8
CC(=O)Nc1ccc(S(=O)(=O)Nc2ccc(C)cc2Br)cc1 | -6.9 | -2.3
COc1ccc(Cl)cc1NC(=O)C1=C(C)NC(=O)NC1c1cccs1 (centres undefined) | -4.9 | 16.0
COc1ccccc1C(=O)N1CCC(COc2ccccc2C(=O)NC(C)C)CC1 | 49.3 | 3.2
Cc1cccc(-c2nccc(C3CCCN(C(=O)Cc4cccc(F)c4)C3)n2)c1 (centres undefined) | -3.5 | 46.0
N#Cc1c(N=Cc2cccnc2)sc2c1CCCC2 | -4.8 | 55.0*
O=C1NN(c2cccc(Br)c2)C(=O)/C1=C/c1ccc(O)cc1 | 1.3 | 26.0
CSc1ccc(C2Nc3ccccc3NC3=C2C(=O)CC(c2cccs2)C3)cc1 (centres undefined) | -11.1 | 54.0*
COCCCNC(=O)C1CCN(c2nc3ccc(-c4cccc(F)c4)nc3s2)CC1 | 0.1 | -1.4
O=C(Nc1ccc(F)c(Cl)c1)N1CCC2(CC1)Nc1cc(F)ccc1-n1cccc12 | 2.2 | 96.9*
CC(=O)N1CCc2[nH]c3ccc(C(=O)NCCc4ccc(F)cc4)cc3c2C1 | -8.2 | 52.2*
CCOc1cc(/C=C2\SC(=N)N(c3nccs3)C2=O)ccc1OCCN1CCOCC1 | -3.2 | 51.0*
COc1cc2c(cc1OC)C(COc1ccc(F)cc1)N(C(=O)c1ccccc1OC)CC2 (centres undefined) | -4.2 | 81.0*
COc1ccc(-c2nc(NCc3ccc(F)cc3)c3ccccc3n2)cc1OC | -3.7 | 87.0*
Cc1cc(NC(=O)c2ccc(C(=O)Nc3cc(C)on3)nc2)no1 | 0.2 | -5.6
SMILES | Pf apPOL block | mHTT CaM bind
O=C(Nc1cccc(Cl)c1)c1ccc(-n2cnnn2)cc1 | 6.2 | 3.0
COc1ccc(OC)c(C2C3=C(Nc4c2c(=O)n(C)c(=O)n4C)c2ccccc2C3=O)c1 (centres undefined) | -6.2 | -1.0
COc1ccc(OC)c(/C=C2/N=C(c3ccccc3F)OC2=O)c1 | -3.0 | 4.0
O=Cc1ccc(-c2ccccc2[N+](=O)[O-])o1 | -1.4 | 8.0
CC(C)CC(=O)NC(Nc1cccc(Br)c1)C(Cl)(Cl)Cl (centres undefined) | 1.3 | -13.0
Cc1ccc(S(=O)(=O)C(C#N)=Cc2sc3ccc(Cl)cc3c2C)cc1 | -4.4 | .
Cn1ccnc1SCc1cc(=O)c(OC(=O)CC2CCCCC2)co1 | -3.9 | 14.0
N#C/C(=C\c1ccco1)c1nc(-c2ccccc2)cs1 | -2.7 | -10.1
COc1ncccc1CNC(=O)CCc1nc2ccccc2[nH]1 | 2.2 | -7.7
O=C(NC1CCCCC1)c1csc(-c2ccc(N3CCCC3)nc2)n1 | -1.9 | -12.3
Cc1csc(SCc2cc(=O)c(OC(=O)c3cccc([N+](=O)[O-])c3)co2)n1 | 13.4 | 2.5
O=C(Nc1ccc2c(c1)OCO2)C1CCN(c2cncnc2N2CCCCC2)CC1 | 5.4 | 28.9
O=C1C=CC(=O)C(c2cccc(C(F)(F)F)c2)=C1 | -1.6 | 74.0*
COc1ccc(N2CCN(CC(O)COc3ccccc3C(C)(C)C)CC2)cc1 (centres undefined) | 1.6 | 70.7*
O=C1/C(=C/c2cccnc2)CS/C1=C\c1cccnc1 | 3.1 | 20.0
O=C(Nc1ccc(Nc2ccccc2)cc1)c1ccccc1I | -7.9 | 69.6*
COc1ccc(OC)c(NC(=O)N2CCCC2c2cc(C(C)C)no2)c1 (centres undefined) | -2.3 | 4.1
Cc1ccccc1CNC(=O)C1(C)CCCN(C(=O)Nc2cccc(C)c2C)C1 (centres undefined) | 8.5 | 5.5
Cc1[nH]c2ccccc2c1-c1csc(-c2ccncc2)n1 | 0.2 | 70.0*!
Cc1ccc(C2C3=C(NCCN=C3c3ccccc3)C(=O)N2c2ccccc2)cc1 (centres undefined) | 4.4 | 80.0*
CC(C)Cn1c(C(=O)NCc2ccccn2)cc2sccc21 | -0.9 | 31.2
CCOC(=O)C[C@H]1c2cc(C(F)(F)F)ccc2S(=O)(=O)N1C1CCCCC1 | -5.3 | -29.7
Cc1cccc(N=Cc2cc(I)cc(I)c2O)c1 | -2.2 | 11.0
